Reference: PubChem BioAssay (NCATS)
Results filed as inconclusive are left out. Active and inactive are the calls of the source. Calls follow the shape of the dose curve; as a rule, active = well fitted inhibition curve with a large enough effect; inconclusive = small, poorly fitted or top-dose-only effect; inactive = no such curve, though single readings can be large or run the other way.

Experiment: qHTS assay for measurement of the activity of small molecule inhibitors on Zika virus induced Caspase-3 activity in human iPSC derived neural progenitor cells (hNPCs) (AID 1224857); also: nearly all actives have a fitted effect of over 65% in size
Conditions: hNPCs ZIKV-induced caspase-3/7, Caspase-Glo luminescence, 6 h; series mostly up to 45.7 µM
Text: National Center for Advancing Translational Sciences [NCATS]
Johns Hopkins University School of Medicine
Increase in the Caspase-3 activity indicates an activation of apoptosis cell death pathway caused by Zika virus infection in certain types of neuronal cells including human neural progenitor cells (hNPCs), astrocytes, and astrocytoma cell line (SNB-19). This cell-based caspase-3 activity assay measures the increased caspase-3 activity in the human iPSC derived neural progenitor cells (hNPCs) after a 6-hour Zika virus infection with a luminescence readout. A decrease in the luminescence signal in this assay by small molecule treatment indicates an inhibitory effect of that small molecule on the Zika virus induced caspase-3 activity that may correlate with its effect on reduction of Zika virus caused cell death.
The medium for hNPCs consists of DMEM/F12, N2 supplement (ThermoFisher, Cat.# 17502048), NEAA (ThermoFisher, Cat. # 11140050), 2 ug/ml heparin, 2 uM cyclopamine, and B27 (ThermoFisher, Cat. # 17504044). A Caspase-Glo 3/7 assay kit (catalog number G8092; Promega, Madison, WI) was used to detect caspase-3 activity induced by Zika virus infection in human cells. The reagent mixture was reconstituted as described in the protocol from the manufacturer. Polystyrene tissue culture treated and PDL coated white plates were obtained from Greiner Bio-One (Monroe, NC). Cells were seeded in 384- or 1536-well assay plates and cultured at 37 C with 5% CO2 for 16 to 20 hours. The typical cell seeding density in the 1536-well plate assay is 350 cells/well in 3 ul medium for hNPCs in tissue culture treated plates. Compounds were added to cells and incubated for one hour before addition of ZIKV solution to cells (2 FFU/cell). After incubation at 37 C with 5% CO2 for 6 hours, the reagent mixture of Caspase-Glo 3/7 assay kit was added to each well, followed by incubation at room temperature for 30 minutes. The luminescence intensity of the assay plates was measured using a ViewLux plate reader (PerkinElmer). Data were normalized by using the cell-containing wells without ZIKV as a negative control (0% induction of caspase 3/7 activity) and wells containing ZIKV infected cells (Caspase-3 activity induced) as a positive control (100% induction of caspase 3 activity). The percentage inhibitions of the increased Caspase-3 activity by small molecule inhibitors were then calculated.

Question: For CC1=C(C(=O)OC(C)C)C(c2cccc([N+](=O)[O-])c2)C(C(=O)OC2CN(C(c3ccccc3)c3ccccc3)C2)=C(N)N1 (stereo not given), which outcome is on record?
Answer: inactive

Question: Which outcome does the source give for COc1cccc2c1C(=O)c1c(O)c3c(c(O)c1C2=O)C[C@@](O)(C(=O)CO)C[C@@H]3O[C@H]1C[C@H](N)[C@H](O)[C@H](C)O1 here?
Answer: inactive

Question: Which outcome does the source give for CC(C)=CCC1C(=O)N(c2ccccc2)N(c2ccccc2)C1=O here?
Answer: inactive

Question: With CC(CCc1ccccc1)NCC(O)c1ccc(O)c(C(N)=O)c1 (stereo not given) as the compound, how does the outcome read?
Answer: inactive

Question: Which outcome does the source give for O=C(O)CNC(=O)c1ccccc1 here?
Answer: inactive

Question: Which outcome does the source give for Nc1nc2ncc(CNc3ccc(C(=O)N[C@@H](CCC(=O)O)C(=O)O)cc3)nc2c(=O)[nH]1 here?
Answer: inactive

Question: For Nc1ccc(C(=O)Nc2ccccc2N)cc1, which outcome is on record?
Answer: inactive

Question: For C[C@@H]1C[C@H]2[C@@H]3C[C@H](F)C4=CC(=O)C(Cl)=C[C@]4(C)[C@@]3(F)[C@@H](O)C[C@]2(C)[C@@]1(O)C(=O)CO, which outcome is on record?
Answer: inactive

Question: For CC1(C)O[C@@H]2C[C@H]3[C@@H]4C[C@H](F)C5=CC(=O)C=C[C@]5(C)[C@H]4[C@@H](O)C[C@]3(C)[C@]2(C(=O)CO)O1, which outcome is on record?
Answer: inactive

Question: With COC1=CC(=O)C[C@@H](C)[C@]12Oc1c(Cl)c(OC)cc(OC)c1C2=O as the compound, how does the outcome read?
Answer: inactive

Question: With C[C@]12C=CC(=O)C=C1CC[C@@H]1[C@@H]2[C@@H](O)C[C@@]2(C)[C@H]1CC[C@]2(O)C(=O)CO as the compound, how does the outcome read?
Answer: inactive

Question: For O=C(O)CCCCC(=O)O, which outcome is on record?
Answer: inactive

Question: With O=C1[C@H]2CCCC[C@H]2C(=O)N1CCCCN1CCN(c2nsc3ccccc23)CC1 as the compound, how does the outcome read?
Answer: inactive

Question: For CC(=O)Nc1c(I)cc(I)c(C(=O)O)c1I, which outcome is on record?
Answer: inactive

Question: Which outcome does the source give for c1ccc(OCc2ccc(CCCN3CCOCC3)cc2)cc1 here?
Answer: inactive

Question: With CN1CCCC(CC2c3ccccc3Sc3ccccc32)C1 (stereo not given) as the compound, how does the outcome read?
Answer: inactive

Question: For C[C@H]1[C@H](NC(=O)/C(=N/OC(C)(C)C(=O)O)c2csc(N)n2)C(=O)N1S(=O)(=O)O (stereo in doubt), which outcome is on record?
Answer: inactive

Question: With C[C@]12CCC(=O)C=C1CC[C@H]1[C@@H]3CC[C@](O)(C(=O)CO)[C@@]3(C)C[C@H](O)[C@@]12F as the compound, how does the outcome read?
Answer: inactive

Question: Which outcome does the source give for O=C(OCC(O)CO)c1ccccc1Nc1ccnc2cc(Cl)ccc12 (stereo not given) here?
Answer: inactive

Question: For CN1[C@@H]2CC[C@H]1CC(OC(=O)c1c[nH]c3ccccc13)C2 (stereo not given in full), which outcome is on record?
Answer: inactive

Question: With CN=C(NC#N)NCCSCc1csc(N=C(N)N)n1 as the compound, how does the outcome read?
Answer: inactive

Question: For CCOC(=O)COc1ccc2c(C)c(CCN(CC)CC)c(=O)oc2c1Cl, which outcome is on record?
Answer: inactive

Question: For CC(C)COC(=O)OCN1C(=O)CN(CCN2CC(=O)N(COC(=O)OCC(C)C)C(=O)C2)CC1=O, which outcome is on record?
Answer: inactive

Question: Which outcome does the source give for COc1cc(NS(C)(=O)=O)ccc1Nc1c2ccccc2nc2ccccc12 here?
Answer: inactive

Question: For CC(C)C[C@H]1C(=O)N2CCC[C@H]2[C@]2(O)O[C@](NC(=O)[C@@H]3C=C4c5cccc6[nH]c(Br)c(c56)C[C@H]4N(C)C3)(C(C)C)C(=O)N12, which outcome is on record?
Answer: inactive

Question: With CC(=O)O[C@]1(C(C)=O)CC[C@H]2[C@@H]3C[C@H](C)C4=CC(=O)CC[C@]4(C)[C@H]3CC[C@@]21C as the compound, how does the outcome read?
Answer: inactive

Question: Which outcome does the source give for CC(C)(C)CC(C)(C)c1ccc(O)c(Cc2ccc(Cl)cc2Cl)c1 here?
Answer: inactive

Question: For O=C(Nc1ccc(Oc2ccc(Cl)cc2)c(Cl)c1)c1cc(I)cc(I)c1O, which outcome is on record?
Answer: inactive

Question: For CCCCCCCCCCCCCCCC[N+](C)(C)CCN(Cc1ccc(OC)cc1)c1ncccn1, which outcome is on record?
Answer: inactive

Question: Which outcome does the source give for C#C[C@]1(OC(C)=O)CC[C@H]2[C@@H]3CCC4=C[C@@H](OC(C)=O)CC[C@@H]4[C@H]3CC[C@@]21C here?
Answer: inactive

Question: For CN(C/C=C/c1ccccc1)Cc1cccc2ccccc12, which outcome is on record?
Answer: inactive

Question: For CCC(NC(C)C)C(O)c1ccc(O)c(O)c1 (stereo not given), which outcome is on record?
Answer: inactive

Question: For O=C(OCCOCCO)c1ccccc1Nc1cccc(C(F)(F)F)c1, which outcome is on record?
Answer: inactive

Question: Which outcome does the source give for O=c1[nH]c(=O)n([C@H]2C[C@H](O)[C@@H](CO)O2)cc1C(F)(F)F here?
Answer: inactive

Question: For CN=C(NC#N)Nc1ccc(C2=NNC(=O)CC2C)cc1 (stereo not given), which outcome is on record?
Answer: inactive

Question: With COc1cc2c(cc1OC)[C@@H]1CC(=O)[C@@H](CC(C)C)CN1CC2 as the compound, how does the outcome read?
Answer: inactive

Question: With Nc1ccc(C(=O)O)cc1 as the compound, how does the outcome read?
Answer: inactive

Question: Which outcome does the source give for OC[C@H]1O[C@@H](n2cnc3c(=S)nc[nH]c32)[C@H](O)[C@@H]1O here?
Answer: inactive

Question: With CC(=O)OCC(=O)[C@@]1(O)[C@H](C)C[C@H]2[C@@H]3CCC4=CC(=O)C=C[C@]4(C)[C@@]3(F)[C@@H](O)C[C@@]21C as the compound, how does the outcome read?
Answer: inactive

Question: Which outcome does the source give for CCN(CC)CCOC(=O)C(c1ccccc1)C1CCCCC1 (stereo not given) here?
Answer: inactive
